Source: PubChem
PI5P4Ka inh – inhibitors of human PI5P4K alpha; PI5P4Kalpha enzyme, ADP-Glo luminescence, 60 min; stronger effect = lower value; max response, %; 330,000 compounds, 1.2% hits; active = max response of -50% or lower; inconclusive = between -30% and -50%; inactive = -30% or higher; also: value at the top dose of about 77 µM
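Reactions run in 0.038 M HEPES pH 7.4, 0.28 mM EGTA, 0.1% CHAPS and 5% DMSO, with PI5P4Kalpha, substrate, compound and 5 microM ATP final, one hour at room temperature. Readout is ADP-Glo luminescence.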
PLK1 PBD inh – PLK1 (human) polo-box domain binding inhibition | P53350 | Plk1 PBD binding of FITC phosphopeptide, fluorescence polarization | Potency, µM, usual class: inhibitors | 360,000 compounds, 2.8% hits | AID 720504; also: series mostly up to about 57 µM; nearly all actives have a fitted effect of over 65% in size
BAZ2B block – inhibitors of human BAZ2B bromodomain. Q9UIF8. AlphaScreen BAZ2B-H3K14Ac peptide displacement. Potency, µM (doses to about 114 µM), hits mostly inhibitors. 360,000 compounds, 4.4% hits; also: nearly all actives have a fitted effect of over 60% in size
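In this displacement format the biotinylated H3(5-23) peptide acetylated at Lys14 serves as ligand at 50 nM, with BAZ2B at 50 nM in PBS pH 7.4 containing 0.01% Tween-20. Donor and acceptor beads are 10 ug/mL final.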
HP1b chromo inh – inhibitors of HP1-beta chromodomain binding to methylated histone tails | P83916 | AlphaScreen HP1-beta / biotin-H3K9me3 peptide binding | Potency, µM (series often up to 114 µM), hits mostly inhibitors | 390,000 compounds, 0.56% hits | AID 540317; also: nearly all actives have a fitted effect of over 70% in size
Target sequence (P83916 whole entry, looked up): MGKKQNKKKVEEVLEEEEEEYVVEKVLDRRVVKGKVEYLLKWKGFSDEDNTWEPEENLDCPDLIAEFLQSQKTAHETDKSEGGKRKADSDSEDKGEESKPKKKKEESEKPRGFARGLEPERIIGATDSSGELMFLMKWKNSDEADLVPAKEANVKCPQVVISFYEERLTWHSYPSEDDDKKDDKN
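AlphaScreen: HP1-beta (50 nM) preformed 30 min with biotin-H3(1-18)K9me3 peptide (50 nM) in PBS pH 7.4, 0.01% Tween-20. Compound added for 30 min at RT, then streptavidin donor/nickel chelate acceptor beads (10 ug/mL) for 30 min.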
JMJD2A Tudor inh – JMJD2A Tudor domain (human) inhibition. AID 504339. AlphaScreen JMJD2A-Tudor / H3K4me3 peptide binding. O75164. Potency, µM (titrated, usually from 114 µM), hits mostly inhibitors. 390,000 compounds, 4.4% hits; also: nearly all actives have a fitted effect of over 50% in size
G9a inh – G9a (human) methyltransferase inhibition. Q96KQ7. G9a H3K9 monomethylation, AlphaScreen, 2 h. Potency, µM (series often up to 102 µM), hits mostly inhibitors. 350,000 compounds, 8.8% hits. AID 504332; also: nearly all actives have a fitted effect of over 75% in size
Target sequence (Q96KQ7 913-1193 limits assumed): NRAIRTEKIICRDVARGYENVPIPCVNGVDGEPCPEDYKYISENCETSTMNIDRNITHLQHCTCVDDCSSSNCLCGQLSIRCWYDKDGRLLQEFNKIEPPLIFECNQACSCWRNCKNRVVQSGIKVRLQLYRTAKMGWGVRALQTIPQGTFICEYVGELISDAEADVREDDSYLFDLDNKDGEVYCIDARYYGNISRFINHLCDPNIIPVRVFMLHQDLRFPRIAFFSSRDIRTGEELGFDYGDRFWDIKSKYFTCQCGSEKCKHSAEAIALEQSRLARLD
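Signal arises when biotinylated H3K9 peptide, once monomethylated, bridges streptavidin donor and antibody-captured acceptor beads. Enzyme at 20 nM was preincubated 15 min with test compounds; peptide 500 nM and SAM 20 uM then reacted for 2 h.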
Numbers stand for hits; i = inactive; ? = inconclusive; nt = not tested or not shown; ! = not confirmed by another sample; [ ] = remark or other dose. Rows were chosen to be rich in hits. Some 12% of all compounds tested hit in one or more screens of this group. Unless noted, calls follow the shape of the dose curve; as a rule, active = well fitted curve in the direction sought with a large enough effect; inconclusive = small, poorly fitted or top-dose-only effect, or another doubt; inactive = no such curve, though single readings can be large; an effect the other way counts as inactive or inconclusive.

SMILES	PI5P4Ka inh	PLK1 PBD inh	BAZ2B block	HP1b chromo inh	JMJD2A Tudor inh	G9a inh
O=C(Cc1cc(=O)[nH][nH]1)N/N=C/C=C/c1ccccc1	-60	?	i	i	?	i
O=C(O)c1cc(NC(=S)NC(=O)C(c2ccccc2)c2ccccc2)ccc1Cl	i	67µM	i	i	i	?
O=C1C(Cc2ccccc2)Nc2ncnc(N3CCOCC3)c2N1Cc1ccc(Cl)cc1 (stereo not drawn)	i	27µM!	i	i	?	4.5µM
Cc1nc(NC(=O)C2CC2)sc1C(=O)Nc1ccccc1Cl	i	i	i	i	i	i
O=C(CNC(=O)c1ccccc1Br)N/N=C/c1cc(Br)ccc1O	i	i	i	i	i	i
c1ccc(COc2cccc(CNCc3cccnc3)c2)cc1	i	i	50µM	i	?	?
CCN(CC)c1ncnc2c1ncn2[C@H]1CN(Cc2ccccc2)C[C@@H](COC(C)=O)O1	i	i	nt	nt	nt	nt
CCCCCC(=O)N1C[C@H](n2cc(C3CC3)nn2)[C@@H](O)C[C@@H]1c1ccc(Cl)cc1	i	i	nt	nt	nt	nt
Cc1ccc(S(=O)(=O)CCC(=O)Nc2nnc(-c3ccco3)o2)cc1	i	i	?	i	18µM	25µM
O=S(=O)(Nc1ccc2c(c1)OCCO2)c1cccc(F)c1	i	i	i	i	i	i
Cc1cc(C)cc(NC(=O)Cn2c(=O)n(-c3ccc(C)c(C)c3)c(=O)c3oc4ccccc4c32)c1	nt	nt	i	i	i	i
Cc1csc(CNc2ncnc3cc(-c4ccc5c(c4)OCO5)ccc23)n1	nt	nt	nt	nt	56.2µM	nt
CCOC(=O)N1CCN(C(=O)Cn2ncc3ccccc32)CC1	i	29.9µM	i	i	79.4µM	i
O=S(=O)(Nc1ccc(N2CCCCC2)cc1)c1cccc2cccnc12	i	i	?	?	i	16µM
O=C(CCNC(=O)c1ccc([N+](=O)[O-])cc1)Nc1nccs1	i	i	i	i	i	50µM
COc1cc(/C=C/C(=O)OCC(=O)Nc2oc(C)c3c(C)n[nH]c(=O)c23)ccc1OC(F)F	i	i	i	i	i	14µM
CCCNC(=O)C1(C)CCN(C(=O)C2(c3ccc(Cl)cc3)CCCC2)C1 (stereo not drawn)	i	i	nt	nt	nt	nt
NC(=O)C1CCN(C2=C(Cl)C(=O)c3ccccc3C2=O)CC1	nt	26.7µM	25.1µM	?	i	11.2µM
COc1ccccc1N=C1NC(=O)/C(=C/c2ccc(N(C)C)cc2)S1	i	i	45µM	i	?	nt
CCSc1ncc(Cl)c(C(=O)Nc2sc(C(C)=O)c(C)c2C(=O)OC)n1	nt	nt	i	i	i	i
O=C(O)c1ccccc1NS(=O)(=O)c1ccc(NN=Cc2cccc(Cl)c2)c([N+](=O)[O-])c1	-66	?	nt	79µM	18µM	nt
CCOC(=O)C1=C(C)N(CC(C)C)C(=O)/C1=C\c1cccs1	i	i	11µM	?	?	nt
Cc1ccc(NC(=O)COC(=O)CCC(=O)c2ccc(C(C)(C)C)cc2)c([N+](=O)[O-])c1	i	i	?	?	?	11µM
CCOc1ccccc1N1C(=O)CN(Cc2ccc(OC)c(OC)c2)C1=S	i	i	i	i	i	i
COc1cc(NC(=O)COc2cccc3c2OC(C)(C)C3)cc(OC)c1OC	i	i	i	i	i	i[12.7 µM]
SMILES	PI5P4Ka inh	PLK1 PBD inh	BAZ2B block	HP1b chromo inh	JMJD2A Tudor inh	G9a inh
Cc1ccc(NC(=S)N2CCN(Cc3ccccc3)CC2)cc1	i	i	i	i	i	i
CCOC(=O)Cc1csc(N/N=C\c2ccc(N(C)C)cc2)n1	i	i	11.2µM	i	39.8µM	44.7µM
CCOC(=O)c1ccc(S(=O)(=O)N2CCN(C3CCCC3)CC2)cc1	i	i	i	i	i	i
O=C(/C=C/c1cccc([N+](=O)[O-])c1)N1CCN(c2ccccc2F)CC1	i	i	i	i	i	i
CN(CC(=O)Nc1ccc(Cl)cc1)C1CCCCC1	i	i	i	i	i	i
Cc1ccc(/C=N/NC(=O)c2ccccn2)o1	i	i	i	i	i	?
CCS(=O)(=O)c1ccc2oc(SCC(=O)NC34CC5CC(CC(C5)C3)C4)nc2c1	i	i	56.2µM	i	i	i
COc1ccccc1CNC(=O)CN1C(=O)CSc2ccc(S(=O)(=O)N3CCCCC3)cc21	nt	nt	i	i	i	i
COc1cccc(N2CCN(c3ncnc4c3c(-c3ccccc3)cn4-c3ccc(F)cc3)CC2)c1	nt	nt	i	i	i	i
O=c1c(-c2cc(F)cc(F)c2)nc2cncnc2n1Cc1ccccc1	nt	nt	nt	nt	nt	i[0.501 µM]
